The values that follow come from PubChem BioAssay (Tox21).

Test [1] is described as follows: qHTS assay to identify small molecule antagonists of the vitamin D receptor (VDR) signaling pathway - cell viability counter screen (AID 743225). Further: nearly all actives have a fitted effect of over 50% in size. In short, it runs like this:
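VDR-UAS-bla HEK 293T cells were plated and incubated 4 h at 37C, then dosed with compound plus 3 nM (final) 1-alpha,25-dihydroxyvitamin D3 for 16 h. After the 2 h beta-lactamase read, viability in the same wells was read as CellTiter-Glo luminescence after 30 min at room temperature.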
In general terms: In qHTS, concentration-response curves come from the screen itself.

A short description of test [2]: qHTS assay to identify small molecule agonists of the NFkB signaling pathway (AID 1159509; active means well fitted curve in the direction sought with a large enough effect in the signal ratio in the repeat runs, not every such curve was filed as active; the % refers to the signal ratio; further: series mostly up to about 61 µM). In short, it runs like this: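 NFkB-bla ME-180 cells with a beta-lactamase reporter under an NF-kB response element were plated overnight, treated with compounds in DMSO for 5 hr at 37 C, then loaded with FRET substrate for 1.5 hr at room temperature.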
A short description of test [3]: qHTS assay to identify small molecule agonists of the NFkB signaling pathway - cell viability counter screen (AID 1159515; calls by dose curve; further: series mostly up to about 61 µM; nearly all actives have a fitted effect of over 55% in size). In short, it runs like this:
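Luminescence from CellTiter-Glo (30 min, room temperature) gives viability, measured in the same wells as the beta-lactamase reporter read. Cells were NFkB-bla ME-180, 2,000 per well, treated 5 hr with compounds.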

Test [4] can be described thus: qHTS assay to identify small molecule agonists of the endoplasmic reticulum stress response signaling pathway (AID 1159516; active means well fitted activation curve with a large enough effect in the signal ratio in the repeat runs, not every such curve was filed as active; the % refers to the signal ratio). An outline of the steps: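 Read-out is beta-lactamase cleavage of a FRET substrate (405 nm excitation; 460 and 530 nm emissions) in ESRE-bla HeLa cells after a 5 hr compound exposure at 37 C. Substrate incubation ran 2 hr at room temperature.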

Test [5] can be described thus: qHTS assay to identify small molecule antagonists of the retinoid-related orphan receptor gamma (ROR-gamma) signaling pathway - cell viability counter screen (AID 1159520). Further: nearly all actives have a fitted effect of over 50% in size. Further: potency means the concentration at half of the fitted maximal effect. An outline of the steps: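 Tet-on ROR gamma CHO cells (1,000/well) were plated 4 hr, given compounds in DMSO for 2 hr at 37 C, then induced with 1 uM final doxycycline for 16 hr. Viability was read as ATP by CellTiter-Glo luminescence after 30 min.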

For test [6], the target named is Nuclear receptor ROR-gamma (Homo sapiens) (UniProt P51449). In words: qHTS assay to identify small molecule antagonists of the retinoid-related orphan receptor gamma (ROR-gamma) signaling pathway (AID 1159521; further: nearly all actives have a fitted effect of over 50% in size; further: potency means the concentration at half of the fitted maximal effect). In short, it runs like this:
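Tet-on ROR-gamma CHO cells with ROR response element-luciferase reporter; compounds added 2 hr before 1 uM doxycycline induction, then 16 hr at 37 C. Antagonism scored as decreased ONE-Glo luminescence.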

The nature of test [7]: qHTS assay to identify small molecule agonists of the AP-1 signaling pathway - cell viability counter screen (AID 1159525; calls by dose curve; further: nearly all actives have a fitted effect of over 55% in size; further: potency means the concentration at half of the fitted maximal effect). An outline of the steps: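 ME-180 AP-1-bla, 2500 cells/well, Opti-MEM + 0.5% dialyzed FBS; overnight 37 °C; cpd 15-pt titration, 5 h 37 °C; CellTiter-Glo 30 min RT; luminescence read; normalised to TOAB and DMSO controls.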
Test [8] can be described thus: qHTS assay to identify small molecule agonists of the AP-1 signaling pathway (AID 1159526; calls by dose curve).
Test [9] is described as follows: qHTS assay to identify small molecule agonists of the RXR signaling pathway - cell viability counter screen (AID 1159529). Further: nearly all actives have a fitted effect of over 50% in size. Further: potency means the concentration at half of the fitted maximal effect. An outline of the steps:
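RXR-alpha-UAS-bla HEK 293T cells in medium with 2% charcoal-stripped FBS were pre-incubated 5 hr, then compound-treated 16 hr at 37 C. Viability was read by CellTiter-Glo luminescence in the same wells as the beta-lactamase assay, with tetraoctyl ammonium bromide as positive control.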

Test [10] is described as follows: qHTS assay to identify small molecule antagonists of the retinoid acid receptor (RAR) signaling pathway - cell viability counter screen (AID 1159551). Further: nearly all actives have a fitted effect of over 35% in size. Further: potency means the concentration at half of the fitted maximal effect. In short, it runs like this: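 Luminescent ATP quantitation (CellTiter-Glo) gave cell viability in C3RL4 cells exposed to test chemicals for 6 h at 37 C alongside 1 uM final retinol.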
Test [11] in a line: qHTS assay to identify small molecule antagonists of the retinoic acid receptor (RAR) signaling pathway (AID 1159552; further: nearly all actives have a fitted effect of over 50% in size; further: potency means the concentration at half of the fitted maximal effect). In short, it runs like this:
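Retinol signaling pathway inhibitors screened in C3RL4 RARE-luciferase reporter cells seeded overnight at 37 C, then compounds added with 1 uM (final) retinol as pathway substrate. After 6 hr at 37 C, luciferase luminescence read after 30 min at room temperature.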

Test [12] in a line: qHTS assay to identify small molecule agonists of the retinoic acid receptor (RAR) signaling pathway (AID 1159553). An outline of the steps: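 Luminescence from a RARE-driven luciferase reporter in C3RL4 cells served as the read-out, measured after 30 min with detection reagent at room temperature. Compounds in DMSO were applied for 6 hr at 37 C following overnight seeding.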

A short description of test [13]: qHTS assay to identify small molecule antagonists of the estrogen related receptor (ERR) signaling pathway from Tox21 library - cell viability counter screen (AID 1224834). Further: nearly all actives have a fitted effect of over 30% in size. Further: potency means the concentration at half of the fitted maximal effect. In short, it runs like this: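 Fluorescence from CellTiter-Fluor gives the viability read-out, taken 30 min after reagent addition. Before that, ERR cells seeded 6 h earlier were incubated with compounds for 17.5 h at 37 C.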

In test [14] the target is Retinoic acid receptor RXR-alpha (Homo sapiens) (UniProt P19793). Description: qHTS assay to identify small molecule agonists of the RXR signaling pathway (AID 1159527; calls by dose curve; further: nearly all actives have a fitted effect of over 35% in size). An outline of the steps: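 GeneBLAzer RXR-alpha-UAS-bla HEK 293T cells in 2% charcoal-stripped FBS medium were exposed to compounds for 16 hr at 37 C in agonist mode. Beta-lactamase reporter read as 460/530 nm FRET ratio after 2 hr substrate loading.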

Results filed as inconclusive are left out. The source made the active and inactive calls. Unless noted, the call rests on the fitted dose curve; in most records, active means well fitted curve in the direction sought with a large enough effect in the repeat runs; inconclusive means weak or mixed curves; inactive means no such curve, though single readings can be large; an effect the other way counts as inactive or inconclusive.

Chain of Retinoic acid receptor RXR-alpha (Homo sapiens) (P19793 whole entry, looked up): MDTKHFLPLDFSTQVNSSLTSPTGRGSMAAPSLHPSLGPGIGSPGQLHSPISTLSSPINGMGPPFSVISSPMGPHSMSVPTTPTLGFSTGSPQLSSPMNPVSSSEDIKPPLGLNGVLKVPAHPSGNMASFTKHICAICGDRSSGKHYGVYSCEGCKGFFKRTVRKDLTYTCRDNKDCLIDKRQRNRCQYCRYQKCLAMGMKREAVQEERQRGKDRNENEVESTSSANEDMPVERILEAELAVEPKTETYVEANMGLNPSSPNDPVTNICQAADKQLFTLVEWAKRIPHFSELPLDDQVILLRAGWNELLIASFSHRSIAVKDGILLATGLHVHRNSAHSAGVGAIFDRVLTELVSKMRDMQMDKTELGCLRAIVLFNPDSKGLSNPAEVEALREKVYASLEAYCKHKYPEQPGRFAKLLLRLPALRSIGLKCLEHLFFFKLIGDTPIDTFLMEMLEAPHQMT

Take `N#Cc1ccncc1`: the result in test [1], in test [2], in test [3], in [4] and in test [8] was inactive. Besides, the Potency result in [5], in test [6], in test [7], in test [9], in test [10] and in test [11] was “inactive” throughout. The Potency result in [12] and in test [13] was “inactive” throughout.

On to `N#CC(Cl)(Cl)Cl`, for which the outcome in [1], in test [2], in test [3], in [4] and in [8] was inactive. The Potency entry in test [5], in test [7], in test [14], in test [9], in [10] and in test [11] was “inactive” in each case. Besides, the Potency entry in test [12] and in test [13] was “inactive” each time.

For `C=CCC1=C(C)[C@@H](OC(=O)[C@@H]2[C@@H](C=C(C)C)C2(C)C)CC1=O`, the result in test [2], in test [3] and in [4] was inactive. Moreover, the Potency in test [5] was 54.5 µM (active); in test [6], 27.3 µM (active); in [7], 49 µM (active); in test [9] it was 21.9 µM (active); in [10] it was 54.5 µM (active); in test [11], 27.3 µM (active). For the same molecule, in test [13], the Potency is 54.5 µM (active). For the same molecule, the Potency entry in test [12] is “inactive”.

As to `C1CCC(C2CCCCC2)CC1`, the outcome in test [2], in test [3], in test [4] and in [8] was inactive. The Potency result in test [5], in test [7], in test [10], in [11], in test [12] and in test [13] was “inactive” in each case.

As for `OCCBr`, the molecule was called inactive in test [1], in test [2], in test [3], in [4] and in test [8]. The Potency entry in [5], in [6], in [7], in [14], in test [9] and in test [10] was “inactive” each time. Also, the Potency result in [13] is “inactive”.

As for `Cc1nnc2n1-c1sc(CCC(=O)N3CCOCC3)cc1C(c1ccccc1Cl)=NC2`, the outcome in test [2], in test [3], in test [4] and in test [8] was inactive. The Potency result in [5], in test [6], in test [7], in test [10], in [11] and in test [12] was “inactive” each time. Besides, the Potency result in test [13] was “inactive”.

Take `O=C(CCN1CC1)OCC(CO)(COC(=O)CCN1CC1)COC(=O)CCN1CC1`: the molecule was classed as inactive in [1], in [2], in [3], in test [4] and in test [8]. Further, the Potency result in [5], in test [6], in test [7], in test [14], in [9] and in test [10] was “inactive” each time. In test [13], the Potency entry is “inactive”.

As to `CCCCOP(=O)(O)OCCCC`, the molecule was called inactive in test [1], in [2], in test [3], in [4] and in test [8]. The Potency result in [5], in test [6], in test [7], in test [9], in test [10] and in test [13] was “inactive” in each case.

In the case of `CC(N)=S`, the result in [2], in test [3], in [4] and in [8] was inactive. For the same molecule, the Potency result in [5], in test [6], in test [7], in test [9], in [10] and in [13] was “inactive” in each case.
